Reference: PubChem BioAssay AID504408 (Broad Institute, 2011)
Out of some 300,000 compounds screened, about 5,200 (1.7%) were called active. This is one part of a sample in which actives are shown more often than they occur.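 The calls were made as follows: active = mean replicate activation of at least 50% with a set share of replicates each reaching 50%; inconclusive = only one of those two conditions met; inactive = mean below 50% and too few replicates reaching it.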

experiment: HSF-1 response element luciferase induction – NIH3T3-HGL cells, MG132 stress, luminescence, single point, primary screen (AID 504408); details: NIH3T3-HGL HSF-1 luciferase reporter, MG132, 8 h; at 9 µM; active compounds read high; 100% = twice DMSO control signal;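 also: 0% = median of the neutral control wells and 100% = twice that signal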

activation, active:
COc1cccc(NC(=S)NC(=O)c2c(Cl)c(C)nn2C)c1 60.9%
CCOC(=O)c1c(Cc2ccc(Cl)cc2)c[nH]c1C 87.7%
N#Cc1ccc(-c2ccc(Cl)cc2)nc1Oc1ccc(F)cc1 82.1%
CC1CCN(C(=S)c2ccc(-c3ccc(Cl)cc3Cl)o2)CC1 52%
CC1=NOC(=O)/C1=C\c1ccccc1 54.7%

activation, inactive:
CN1C(=O)c2ccc(C(=O)Nc3ccc(Br)cn3)cc2C1=O -4.17%
CCC(=O)N1CCc2cc(Br)c(S(=O)(=O)NCCN3CCCCC3CC)cc21 (stereo unspecified) -1.08%
S=C(c1ccccc1)N1CCCC1 0.831%
O=C(CSc1nc(=O)n2ccccc2n1)Nc1ccc2c(c1)OCCO2 -13.2%
CCCCn1c(N)c(N(CC(C)C)C(=O)CSc2ccc([N+](=O)[O-])cc2)c(=O)[nH]c1=O -6.98%
Cc1ccc(-c2cc(C(=O)N/N=C/C=C/c3ccco3)c3ccccc3n2)cc1C -41.2%
Cc1ccc(S(=O)(=O)N2CCN(C(=O)Cc3sc(C)nc3-c3ccc(F)cc3)CC2)c(C)c1 5.21%
CC(C)(C)c1ccc(C(=O)NCCn2c(N)c(C#N)c3nc4ccccc4nc32)cc1 27.2%
CC(OC(=O)CCCc1c[nH]c2ccccc12)C(=O)Nc1ccc(S(N)(=O)=O)cc1 (stereo unspecified) 8.99%
CCCCN(C(=O)c1ccc(S(=O)(=O)N2CCOCC2)cc1)C1CCS(=O)(=O)C1 (stereo unspecified) -15%
CCN(CC(=O)Nc1ccc(C)c(S(=O)(=O)N(C)C)c1)Cc1ccccc1 3.82%
CCc1cccc(C)c1NS(=O)(=O)c1cc(Br)cnc1N 0.695%
O=C(N/N=C/c1cc(Br)c(O)c([N+](=O)[O-])c1)C(O)(c1ccccc1)c1ccccc1 3.81%
O=C1CN(C(=O)COc2c(Cl)cccc2Cl)c2ccccc2N1 -79.7%
CCOC(=O)N1CCN(C(=O)COc2ccc3oc4c(c3c2)CCCC4)CC1 -4.2%
Cn1nc(C(F)(F)F)cc1C(=O)O 15.5%
Brc1ccccc1C1N=C(c2ccccc2)NO1 (stereo unspecified) 9.38%
Cc1csc2nc(O)c(C(=O)NCCN3CCOCC3)c(=O)n12 -6.85%
Cc1cc(C)c(-c2csc(NC(=O)CCCc3nc4ccccc4c(=O)[nH]3)n2)c(C)c1 -6.87%
O=C(CC1SC(N2CCCC2)=NC1=O)Nc1ccc(C(=O)NCCc2ccc(F)cc2)cc1 (stereo unspecified) -12%
NC(=O)NC(=O)C(OC(=O)CCNS(=O)(=O)c1ccccc1)c1ccccc1 (stereo unspecified) 18.2%
